Screens from PubChem BioAssay.
An excerpt weighted towards active compounds, which were near 6.1% of everything screened.
RORg inh: inhibitors of mouse ROR gamma transcriptional activity. Potency, µM (titrated, usually from 53.6 µM), inactives show at the highest dose activity change, negative = inhibition, actives largely listed as inhibitors. 310,000 tested, 5.4% active. Drosophila S2 Gal4-RORgamma UAS-luciferase reporter, 20 h. P51450. AID 2551; also: % is scaled to controls: 0 for no effect and ±100 for the full control effect; nearly all actives have a fitted effect of over 60% in size
Target sequence (P51450 whole entry, looked up, the tested form may be a part): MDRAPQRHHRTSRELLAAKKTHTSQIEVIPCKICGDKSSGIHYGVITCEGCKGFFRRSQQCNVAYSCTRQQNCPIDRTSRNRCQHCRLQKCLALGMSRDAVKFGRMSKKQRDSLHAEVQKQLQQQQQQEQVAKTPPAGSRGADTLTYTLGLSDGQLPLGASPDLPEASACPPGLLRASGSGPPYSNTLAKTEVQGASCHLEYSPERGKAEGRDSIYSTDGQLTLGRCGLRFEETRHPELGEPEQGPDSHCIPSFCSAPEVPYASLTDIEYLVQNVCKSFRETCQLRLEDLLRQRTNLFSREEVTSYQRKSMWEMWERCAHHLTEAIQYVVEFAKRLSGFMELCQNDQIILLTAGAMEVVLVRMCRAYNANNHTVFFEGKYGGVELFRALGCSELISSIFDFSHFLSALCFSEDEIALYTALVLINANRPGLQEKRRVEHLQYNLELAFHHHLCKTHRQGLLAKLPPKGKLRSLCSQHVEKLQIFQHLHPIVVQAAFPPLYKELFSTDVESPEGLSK
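Stable Schneider cell line, Gal4 DNA-binding domain fused to ROR gamma, UAS-luciferase. Cmpd 1 hr RT → CuSO4 700 uM final → 20 hr RT → luciferase reagent 10 min → luminescence.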
ATXN viability: reduces viability in counter-screen for ATXN expression inhibitors; AID 651635; Potency, µM (doses to about 56.7 µM), most hits filed as cytotoxic; S2 cells (HEK-293 line with an ATXN2-luciferase reporter) viability, CellTiter-Fluor protease fluorescence, 24 h; 400,000 tested, 0.49% active; also: nearly all actives have a fitted effect of over 40% in size
ATXN2 expr inh: ATXN2 expression inhibition; Potency, µM (top dose mostly 57 µM), inactives show at the highest dose activity change, negative = inhibition, usual class: inhibitors; 360,000 tested, 0.72% active; HEK-293 ATXN2-luciferase reporter, luminescence, 24 h; also: % is scaled to controls: 0 for no effect and ±100 for the full control effect; nearly all actives have a fitted effect of over 55% in size
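ATXN2-luciferase reporter cells (luciferase flanked by upstream and downstream ATXN2 gene portions) were treated 24 h at 37 °C with compounds at up to 57 uM. SteadyGlo luminescence gave expression; GF-AFC fluorescence gave viability.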
HepG2 tox: HepG2 cytotoxicity, counter-screen for TGF-b inhibitors. HepG2 CAGA-GFP viability, ATP luminescence, 18 h. 410,000 tested, 0.76% active. Potency, µM (top dose mostly 46.1 µM), for inactives: top-dose activity change, negative = cytotoxicity, actives largely listed as cytotoxic
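HepG2 CAGA-GFP cells (1000/well, DMEM with 1% FBS) received compound, then TGF-beta at 500 pg/mL final, and were incubated 18 hours at 37 degrees C. Viability was read by CellTiter-Glo luminescence. Media-only wells were set as complete cell-killing and DMSO as no toxicity.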
VP16 counter: Gal4-VP16 reporter inhibition counter-screen | AID 2546 | Potency, µM (titrated, usually from 53.6 µM), without a hit: top-dose activity, negative = inhibition, most hits filed as inhibitors | 310,000 tested, 3.5% active | Drosophila S2 Gal4-VP16 UAS-luciferase, luminescence, 20 h;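 also: Gal4-VP16 expression switched on by copper sulfate through the metallothionein promoter; % is scaled to controls: 0 for no effect and ±100 for the full control effect; nearly all actives have a fitted effect of over 50% in size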
TGFb SMAD3 inh: blocks TGF-b signaling; Potency, µM (series often up to 46.1 µM), for inactives: at the highest dose activity, negative = inhibition, actives largely listed as inhibitors; AID 588855; 410,000 tested, 1.2% active; HepG2 CAGA-GFP TGF-b/SMAD3 reporter, GFP fluorescence, 18 h; TGF-beta stimulated, 500 pg/mL final; also: % is scaled to controls: 0 for no effect and ±100 for the full control effect; nearly all actives have a fitted effect of over 65% in size
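GFP signal (ex488/em500-530) from TGF-beta-stimulated HEPG2 CAGA-GFP cells, 500 pg/mL final, 18 h at 37 degrees C in DMEM plus 1% FBS, normalized to unstimulated and DMSO-stimulated controls.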
* marks the source's active call; other numbers are inactive results; i = inactive; u = inconclusive; x = not tested or not shown; [ ] = remark or other dose. Calls follow the shape of the dose curve; as a rule, active = well fitted curve in the direction sought with a large enough effect; inconclusive = small, poorly fitted or top-dose-only effect, or another doubt; inactive = no such curve, though single readings can be large; an effect the other way counts as inactive or inconclusive. Potency is read from the fitted curve at half-maximal effect.

SMILES	RORg inh	ATXN viability	ATXN2 expr inh	HepG2 tox	VP16 counter	TGFb SMAD3 inh
O=C(COc1ccccc1C(=O)Nc1ccccc1)Nc1ccc(-c2ccccc2)cc1	x	x	x	4%	x	1%
c1ccc2sc(SSc3nc4ccccc4s3)nc2c1	13µM*	i	13%[25.6 µM]	x	u	x
COc1cc2nc(N(C)C)c(CNCc3nonc3C)cc2c(OC)c1OC	x	i	x	x	x	x
Cc1ccccc1Nc1nc(N)nc(CN(C)c2ccccc2)n1	3%	i	29%	3%	-4%	0%
Cc1nc(CS(=O)(=O)c2ccc(Cl)cc2)cc(Sc2ccc(Cl)cc2)n1	u	u	-6%	-16%	11µM*	u
CCc1ccc(NC(=O)CSc2ccnc(=O)[nH]2)cc1	x	i	37%	4%	x	0%
CC(=O)N(Cc1ccc(F)cc1)Cc1nc2ccccc2c(=O)[nH]1	16µM*	i	-24%	-4%	u	-26%
O=C(Cn1ncc2c3ccccc3n(Cc3cccc(Cl)c3)c2c1=O)NCc1cccs1	x	i	5%	-2%	x	9%
Cc1ccccc1-n1c(C)cc(/C=N/Nc2ccc([N+](=O)[O-])cn2)c1C	6.3µM*	i	2%	-5%	5.6µM*	7%
COC(=O)c1ccc(NC(=O)CCS(=O)(=O)c2ccc3c(c2)NC(=O)C(C)S3)cc1 (stereo not given)	-39%	i	10%	-9%	7.1µM*	3%
COc1ccc(Cl)cc1NC(=S)NCc1cccs1	10µM*	i	-21%	0%	u	1%
O=C(Nc1nccs1)c1cc2c(s1)CCCCC2	26%	i	-51%	-44%	7.9µM*	1%
Cc1cc2nc(-c3cccnc3SCC(=O)NCc3ccco3)[nH]c2cc1C	11µM*	i	15%	-66%	13µM*	-1%
Cc1ccc(CNC(=O)CN(c2ccc(C(C)C)cc2)S(=O)(=O)c2c(C)n[nH]c2C)cc1	x	x	u	-46%	x	11µM*
Cc1ccc(O)c(NC(=S)NC(=O)c2ccccc2Cl)c1	3.5µM*	i	16%	-28%	13µM*	-29%
C/C(=N/Nc1nc(-c2ccccc2)cc(-c2ccccc2)n1)c1ccc(N)cc1	10µM*	x	x	x	u	x
COc1ccc(C(=O)NC(=S)N2CCOCC2)cc1Br	1.3µM*	i	16%	9%	1.1µM*	-2%
Cc1ccc(C(=O)Nc2ncc([N+](=O)[O-])s2)cc1	0.89µM*	u	2.8µM*	-70%	2µM*	u
O=c1cc(CSc2nc(NCc3ccccc3)c3ccccc3n2)nc2ccc(Cl)cn12	4.5µM*	u	-7%	10%	21%	0%
CCCCCCCCCC(=O)NO	27%	i	x	x	-10%	x
CCOC(=O)c1cc(-c2ccc(OC)cc2)n(CCC(=O)Nc2nc3ccc(OCC)cc3s2)c1C	x	x	x	-16%	x	0%
CC(C)c1c(O)ccc2c1CCC1C(C)(C)CCC[C@@]21C (stereo not given in full)	u	x	x	x	10µM*	x
Cc1ccc(-n2[nH]c(C)c(/C=N/NC(=O)c3ccc(O)cc3O)c2=O)cc1	2.5µM*	i	u	-51%	7.1µM*	-9%
COc1ccc(C(=O)c2sc(Nc3ccccc3)nc2N)cc1	u	i	-5%	-54%	-6%	11µM*
Cn1c(-c2ccccc2)cc2c3no[n+]([O-])c3ccc21	6.3µM*	u	u	-19%	u	u
SMILES	RORg inh	ATXN viability	ATXN2 expr inh	HepG2 tox	VP16 counter	TGFb SMAD3 inh
CCC(C)(C)NC(=S)Nc1ccccc1C	4µM*	u	11%	4%	11µM*	-15%
CC(=O)c1c(C)[nH]c(C(=O)Nc2ccc(S(=O)(=O)N(C)C)cc2)c1C	0.22µM*	i	40%	-11%	1%	-5%
CCn1c(CSCc2ccc(C)cc2)n[nH]c1=S	5.6µM*	i	x	-8%	3.5µM*	6%
O=C(O)c1c2c(nc3ccccc13)/C(=C/c1ccc(OC(F)F)cc1)CCC2	36%	i	52%	2%	-8%	-12%
Cc1oc2cc3oc(=O)c(CCC(=O)NCc4ccccn4)c(C)c3cc2c1C	6.3µM*	i	11%	-5%	u	11%
O=S(=O)(c1cccc(Cl)c1)N1CCN(c2nc(-c3ccccc3)nc3ccccc23)CC1	x	x	x	5%	x	1%
CC(C)(C)c1ccc(C(=O)NNC(=O)c2cccc(Br)c2)cc1	u	i	-7%	-63%	u	u
CCc1ccc(OCC(=O)NC(=S)Nc2ccc(Br)c(C)n2)cc1	-26%	i	x	-2%	5%	-25%
C[C@H]1CN([C@@H](C)CO)S(=O)(=O)c2ccc(C#CC3CC3)cc2O[C@H]1CN(C)C(=O)c1cccnc1	x	i	2%	10%	x	0%
O=C(O)c1ccc(NNC(=S)Nc2cc(C(F)(F)F)ccc2Cl)cc1	3.2µM*	i	129%	1%	u	5%
Cc1ccc2nc(-c3cccc(SC4CCCCC4)c3)c(NC3CCCCC3)n2c1	x	i	-5%	-18%	x	-13%
O=C(O)c1cc(-c2ccc3ccccc3c2)nc2ccc(F)cc12	22µM*	i	59%	-35%	-27%	-15%
Cc1cc(Br)ccc1NC(=O)CCNS(=O)(=O)c1cccc2nonc12	x	i	-12%	-21%	x	0%
CC[C@H](C)[C@@H](NC(=O)O[C@@H]1Cc2cc(Br)ccc2O[C@H]1c1cccc(OC)c1)C(=O)OC	12%	x	x	x	-12%	x
COc1ncc2nc(CCc3ccccc3)c(=O)n(Cc3cccs3)c2n1	1%	x	x	x	5%	x
Cc1nc2c(C#N)c(C)[nH]n2c(=O)c1Cc1ccccc1	-42%	i	5%	3%	2%	-9%
COc1cc(C)ccc1OCCSc1nc2ccc(NC(=O)c3cccs3)cc2s1	x	i	-16%	-13%	x	-6%
CN(C)CCCN(Cc1ccccc1)C(=S)NCc1ccccc1	8%	i	x	-9%	3%	12%
O=C(Nc1ccccn1)c1ccc2ccccc2n1	10µM*	i	73%	-24%	u	-10%
